# Experimental data taken from PubChem BioAssay (NCI).
# The panel holds about 83,000 compounds, 20% with a hit somewhere; the sample as a whole holds those more often.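 Results are percent growth after 48 hours of single-concentration exposure. 100 means growth as in untreated cells, lower positive values show inhibition; negative values down to -100 show cell death.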 Unmarked numbers belong to inactive results. The source made the active and inactive calls.
# Tested on: HCC-2998 colon
# Experiment: NCI-60 one-dose screen, 48 h (100 = growth as untreated, 0 = no growth, -100 = all killed)
# Conditions: 10 µM unless noted
# Procedure: Growth inhibition of the HCC-2998 human tumor cell line is measured as a screen for anti-cancer activity. Cells are grown in 96 well plates and exposed to the test compound for 48 hours. Compounds are tested at a single concentration, which is 10^-5 M for most compounds. The reported endpoint is percent growth (GI% or GIPRCNT), where numbers from 0 - 100% represent growth inhibition, and numbers from -100% - 0 represent cell death. For example, a value of 40 represents 60% growth inhibition. A value of 0 means no net growth occurred over the course of the experiment. A value of -40 indicates 40% of cells at the beginning of the experiment died by the end of the experiment. A value of -100 means all cells are dead at the end of the experiment.
# NCI-60 Human Tumor Cell Lines Screen was performed using the standard one-dose NCI protocol, which is described in more detail at https://dtp.cancer.gov/discovery_development/nci-60/default.htm.
# Compounds with GIPRCNT values below 10 were considered active. Activity score was based on GIPRCNT using the following formula: […]
# Score is 0 for GIPRCNT values of 100 or above, 50 for GIPRCNT values of 0, and 100 for GIPRCNT values of -100.
row,SMILES,growth
1,CNC(=O)c1cc(-n2ccc3cc(NC(=O)c4ccc(N5CCOCC5)c(C(F)(F)F)c4)ccc32)ccn1,63.8%
2,c1ccc(Nc2cc(-c3cccnc3)[nH]n2)cc1,104%
3,CCOc1cccc(NC2=C(Br)C(=O)C(C)=C(C)C2=O)c1,119%
4,c1ccc2cc(C[n+]3ccn(CCCCCCn4cc[n+](Cc5ccc6ccccc6c5)c4)c3)ccc2c1,59.4%
5,Cc1ccc(/C=C(\C#N)n2nc3cccc(F)c3n2)cc1,105%
6,Cc1onc2c(-c3ccccc3)n[nH]c(=O)c12,94.8%
7,C#Cc1cccc(NC(=O)c2ccc(NC(=O)C=C)cc2)c1,101% [8.25 µM]
8,O=C1c2cccc3cccc(c23)C(=O)N1N1C(=O)c2cccc3c(NC4CCCCC4)ccc(c23)C1=O,108%
9,O=C1/C(=C/c2ccc(F)cc2)Sc2c(Br)cccc21,99.3%
10,COc1cccc(-c2nc(-c3ccc(NC(=O)C(C)C)cc3)[nH]c2-c2ccnc(Br)c2)c1,45.7%
11,Cc1ccc(C(C)C)cc1C(=O)C[n+]1ccccc1,107%
12,Cc1ccc(C(=O)NN2C(=O)CSC2c2cccc([N+](=O)[O-])c2)cn1 (stereo not given),84%
13,CCCCn1c(=O)c(-c2cc(-c3ccc(Cl)cc3)nc(-c3ccc(Cl)cc3)c2)cc2ccc(Cl)cc21,103%
14,Cc1ccc2c(n1)C(=O)C(Cl)=C(Nc1ccccc1C(C)C)C2=O,113%
15,Cc1nn(-c2ccccc2)c(-n2ccnc2)c1/C=N/Nc1nc(-c2ccc(Cl)c(Cl)c2)cs1,63.5%
16,COc1cc(/C=N/NC(=O)c2ccc(C)nc2)cc(OC)c1OC,106%
17,Brc1c[n+](Cc2ccc3ccccc3c2)cn1Cc1ccc2ccccc2c1,-28.5% (active)
18,CN1CCN(c2ccc(-c3ccc4ncc(C#N)c(Nc5ccc(F)c(Cl)c5)c4c3)cc2)CC1,48.6%
19,COc1ccc(S(=O)(=O)n2cc(C3OC(c4cc(OC)c(OC)c(OC)c4)=NN3C(C)=O)c3ccccc32)cc1OC (stereo not given),105%
20,Cc1ccccc1C(=O)NN,95.4%

row,SMILES,growth
1,CCCCn1c(-c2ccc(-c3nc(-c4ccc(Cl)cc4)no3)cc2)nc(-c2ccccc2)c1-c1ccccc1,105%
2,C=C1C(=O)O[C@H]2[C@H]1CC/C(COC(=O)CCC(=O)NCCOCCOCC(=O)Nc1ccc(OC)c(C(N)=O)c1O)=C\CC[C@@]1(C)O[C@@H]21,112%
3,CCCCCCNC(=O)Oc1ccc(/C(=C(\C)c2ccc(Cl)cc2)c2ccc(OCCN(CC)CC)cc2)cc1,78.7%
4,CCCSc1nc2ccc(C)cc2cc1/C=[N+](\[O-])c1ccccc1,98.2%
5,CNC(C)[C@H]1CCC2C3CCC4C[C@@H](N(C)C(=O)c5ccccc5)CC[C@]4(C)C3CC[C@@]21C (stereo not given in full),18.4%
6,C=C1C(=O)O[C@H]2[C@H]1CC/C(COC(=O)CSCC(=O)OC/C1=C/CC[C@@]3(C)O[C@H]3[C@H]3OC(=O)C(=C)[C@@H]3CC1)=C\CC[C@@]1(C)O[C@@H]21,94.5%
7,NCCCNc1nc2ccccc2c2c(=O)c3cc(F)cc(Cl)c3sc12,84.3%
8,Cc1ccc(C(=O)N/N=C/c2cccc([N+](=O)[O-])c2)cn1,107%
9,Cc1cc(C)c(-c2c(N)cc(Br)cc2Br)c(N)c1,75.1%
10,COc1ccc(NC2=C(Br)C(=O)C(C)=C(C)C2=O)cc1,99.6%
11,CN1CCN(CC(=O)N2c3cccc4cccc(c34)N(C(=O)CN3CCN(C)CC3)C2c2cn(-c3ccccc3)nc2-c2cccc([N+](=O)[O-])c2)CC1,-52.9% (active)
12,S=c1nc(-c2ccccc2)oc(=NC2CCCCC2)n1C1CCCCC1,73.7%
13,O=c1c2cc(F)ccc2sc2c(NCCCNCCO)nc3ccccc3c12,-90.8% (active)
14,CCOC(=O)C1=C(N)Oc2c(sc3c(C)cccc23)C1c1ccc(F)cc1 (stereo not given),9.19% (active)
15,O=C(CCOCCNC(=O)COc1ccc2c(c1)OCC(c1ccc(F)cc1)C2=O)NCCCC(O)(P(=O)(O)O)P(=O)(O)O (stereo not given),98%
16,Cc1nc2ccccc2c(/C=C/c2ccc(Cl)cc2)c1C(=O)/C=C/c1ccc(C(F)(F)F)cc1,-81.3% (active)
17,CC/C=C\C[C@@H]1C/C=C2/C(=O)C=C[C@H]2C/C=C\CCCC(=O)O1,-83.3% (active)
18,CCCCOc1nc2ccc(OC)cc2cc1-c1cc(-c2ccc(Cl)cc2)nc(-c2ccc(Cl)cc2)c1,109%
19,O=C1NC(=O)C(Cn2cnc3ccccc32)N1 (stereo not given),103%
20,COc1ccc(-c2nn(C(=O)c3cc(OC)c(OC)c(OC)c3)c3cc(N)ccc23)cc1,25.1%
